# High-throughput results as filed in PubChem.
# DT40 TDP1 no CPT: qHTS for Inhibitors of human tyrosyl-DNA phosphodiesterase 1 (TDP1): qHTS in cells in absence of CPT. hit rate 15% among 420,000. DT40 Tdp1-/- hTDP1 cells, no CPT, ATP luminescence, 48 h. Potency, µM (highest dose often 46.2 µM), inactives show top-dose activity change, negative = growth inhibition, actives largely listed as inhibitors; further: on the % scale 0 is the no-effect control and ±100 the full control effect; nearly all actives have a fitted effect of over 55% in size
#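 A cellular qHTS used chicken DT40 cells lacking endogenous Tdp1 but carrying stably transfected human TDP1. Compounds were applied without camptothecin, and cell growth kinetics were judged by ATP-dependent luminescence after ≥48 hr.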
# HT1080 IDH1KD tx: qHTS for induction of synthetic lethality in tumor cells producing 2HG: qHTS for the HT-1080-IDH1KD cell line | Potency, µM (series often up to 46.1 µM), inactives show at the top dose activity, negative = toxicity, most hits filed as cytotoxic | hit rate 2% among 360,000 | AID 686971, 2013 | HT-1080 IDH1 knockdown viability, ATP luminescence, 48 h;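 further: 0% = DMSO wells and -100% = cell-free medium wells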
#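 % activity derives from luminescence (CellTiter-Glo), normalised to DMSO and no-cell wells. HT-1080-IDH1KD cells, 750/well, had 48 h compound exposure at 37 °C.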
# TGFb SMAD3 inh: qHTS for Inhibitors of TGF-b. Potency, µM (series often up to 46.1 µM), inactives show at the highest dose activity, negative = inhibition, hits mostly inhibitors. hit rate 1.2% among 410,000. HepG2 CAGA-GFP TGF-b/SMAD3 reporter, GFP fluorescence, 18 h; TGF-beta stimulated, 500 pg/mL final; further: on the % scale 0 is the no-effect control and ±100 the full control effect; nearly all actives have a fitted effect of over 65% in size
#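 HEPG2 CAGA-GFP cells (1000/well, DMEM with 1% FBS) were pre-incubated 2 h at 37 degrees C, given compound by pin tool, then stimulated with TGF-beta at 500 pg/mL final for 18 h before per-cell GFP fluorescence imaging.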
# HT1080NT lethal: qHTS for induction of synthetic lethality in tumor cells producing 2HG: qHTS for the HT-1080-NT fibrosarcoma cell line. HT-1080-NT fibrosarcoma viability, CellTiter-Glo ATP luminescence, 48 h. Potency, µM (highest dose often 46.1 µM), for the others: top-dose activity, negative = less viability, usual class: cytotoxic. hit rate 1.6% among 360,000;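 further: NT is the 2HG producing partner of a matched IDH1 knockdown line; 0% = DMSO-treated cells and -100% = media-only wells without cells; nearly all actives have a fitted effect of over 55% in size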
#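 750 cells/well, RPMI + 5% FBS; 2 h settle, compound pin-transfer, 48 h at 37 degrees C. CellTiter-Glo 10 min RT, luminescence. Normalized to DMSO and media-only wells.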
# HepG2 tox: qHTS for Inhibitors of TGF-b: Cytotox Counterscreen. Potency, µM (top dose mostly 46.1 µM), for inactives: top-dose activity change, negative = cytotoxicity, usual class: cytotoxic. AID 588856, 2011. HepG2 CAGA-GFP viability, ATP luminescence, 18 h. hit rate 0.76% among 410,000
#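 CellTiter-Glo luminescence gave cytotoxicity after 18 hours at 37 degrees C. The cells were HepG2 CAGA-GFP in 1% FBS DMEM, stimulated with 500 pg/mL TGF-beta after compound addition. %Activity was normalised to no-cell wells (complete cell-killing) and DMSO (no toxicity), and curves were fitted and classified.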
# TDP1 cell CPT: qHTS for Inhibitors of human tyrosyl-DNA phosphodiesterase 1 (TDP1): qHTS in cells in presence of CPT; chicken DT40 Tdp1-/-;hTDP1 cells + 20 nM CPT, ATP luminescence, 48 h; Potency, µM (top dose mostly 46.2 µM), without a hit: at the highest dose activity change, negative = growth inhibition, hits mostly inhibitors; hit rate 12% among 420,000; AID 686979, 2013; further: on the % scale 0 is the no-effect control and ±100 the full control effect; nearly all actives have a fitted effect of over 55% in size
#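 Chicken DT40 Tdp1-/- cells complemented with human TDP1, 400 cells/well, exposed to compounds plus 20 nM camptothecin for at least 48 h at 37 C; viability read as ATP content by CellTiter-Glo luminescence.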
# Numbers without * were called inactive; ? = inconclusive; / = no result given; [ ] = another dose, or the depositor's remark. Shown are actives, neighbours in structure and some others; about 17% of the full set was active somewhere. The call rests on the fitted dose curve; in most records, active means well fitted curve in the direction sought with a large enough effect; inconclusive means small, poorly fitted or top-dose-only effect, or another doubt; inactive means no such curve, though single readings can be large; an effect the other way counts as inactive or inconclusive. Potency means the concentration at half of the fitted maximal effect.
SMILES,DT40 TDP1 no CPT,HT1080 IDH1KD tx,TGFb SMAD3 inh,HT1080NT lethal,HepG2 tox,TDP1 cell CPT
Cc1c(Cl)ccc2c(C(=O)NCCCn3nccc3C)cc(-c3ccccn3)nc12,?,-1%,?,-7%,-28%,21µM*
COc1cc(/C=C2\SC(N3CCCCC3)=NC2=O)cc(OC)c1OC,12µM*,-8%,9%,-4%,-8%,21µM*
CC(Oc1ccc2c(-c3ccccc3)cc(=O)oc2c1)C(=O)N1CCC[C@@H]1C(N)=O (some centres undefined),-3%,-2%,7%,-5%,-1%,-4%
O=C(c1cc(C2CC2)nn1-c1ccccc1)N1CCN(c2ccccc2O)CC1,16µM*,19%,-19%,12%,3%,?
N#Cc1cc(-c2ccccc2)nn1-c1ccccc1,21µM*,7%,10%,1%,-2%,?
Nc1nnc(SCc2nc3scc(-c4ccccc4)c3c(=O)[nH]2)s1,18µM*,13%,4%,2%,-22%,23µM*
CCC(Oc1ccccc1)C(=O)Nc1cccc(OCc2cc(=O)n3cccc(C)c3n2)c1 (centres undefined),16µM*,/,-23%,/,-3%,23µM*
CN(CC(=O)O/N=C(\N)c1ccc([N+](=O)[O-])cc1)S(=O)(=O)c1ccc2ccccc2c1,-10%,6%,?,-3%,-64%,-6%
COc1ccc(NC(=O)C(c2cc3ccccc3o2)n2c(=O)c(-c3cc4ccccc4[nH]3)nc3ccccc32)cc1 (centres undefined),?,-30%,/,-18%,/,?
CC(C)N1CCc2[nH]c(=S)[nH]c(=O)c2C1,16µM*,3%,-10%,15%,-3%,?
CCCCOCP(=O)(CC)COCCCC,?,-2%,-26%,3%,-36%,-17%
CCN(CC)C(=O)C1=C(C)N(Cc2ccccc2)C(=O)C(CC(=O)NC2CC2)C1 (centres undefined),?,18%,-7%,4%,-3%,?
COc1ccc2nc(-c3ccccc3)nc(SCC(=O)NCC3CCCO3)c2c1 (centres undefined),?,6%,10%,-2%,-5%,4%
Cc1nn(CC(=O)Nc2ccc(C(C)C)cc2)c(=O)c2c(C)n(-c3ccc(Cl)cc3)nc12,?,/,-5%,/,1%,?
O=C(NC1CCCCC1)C1c2ccccc2OCC(=O)N1Cc1ccco1 (centres undefined),-15%,?,/,2%,/,-19%
O=C1c2ccccc2C2N1CCCN2C(=O)c1sc2ccccc2c1Cl (centres undefined),16µM*,-22%,-21%,-13%,-41%,18µM*
CCc1ccc(C(C(=O)NC(C)(C)CC)N(Cc2ccco2)C(=O)Cn2nnc3ccccc32)cc1 (centres undefined),?,1%,-18%,-2%,-18%,18µM*
COc1ccc(NC(=O)C2CCN(C(=O)Nc3ccccc3)CC2)cc1S(=O)(=O)N(C)C,2%,9%,?,0%,8%,-16%
CCC(CC)c1nnc(NC(=O)Oc2ccccc2)s1,4%,1%,0%,?,-16%,-13%
COc1ccccc1NC(=O)c1ccc(COc2ccccc2OC)o1,-24%,4%,-3%,-2%,-4%,-16%
COc1cc(/C=N/Nc2nc3ccccc3[nH]2)ccc1O,4.6µM*,6%,-29%,10%,-18%,6.5µM*
CCc1ccccc1OCC(=O)Nc1cccc(S(=O)(=O)NC2=NCCCCC2)c1,?,-30%,-13%,-21%,-5%,18µM*
CCCc1cc(=O)oc2cc(C)cc(OCC(=O)NCc3ccccn3)c12,-18%,-6%,0%,0%,-15%,18µM*
Cc1cnc(CNc2ncncc2-c2cccc(C#N)c2)cn1,0%,/,/,/,/,-6%
C[C@@H]1CN([C@H](C)CO)S(=O)(=O)c2ccc(Br)cc2O[C@H]1CN(C)C(=O)Nc1ccccc1,?,11%,-7%,15%,0%,?
SMILES,DT40 TDP1 no CPT,HT1080 IDH1KD tx,TGFb SMAD3 inh,HT1080NT lethal,HepG2 tox,TDP1 cell CPT
COc1ccc(-n2c(=O)c3c4c(sc3n(Cc3ccc(F)cc3)c2=O)CCCC4)c(OC)c1,15µM*,/,2%,/,0%,21µM*
COC(=O)C/C(C)=N/Nc1ccc(S(=O)(=O)N2CCCC2)cc1[N+](=O)[O-],-19%,0%,-5%,7%,-6%,-6%
C=CCOc1cccn2c(N(C)C(=O)c3ccc(OC)cc3)c(CC)nc12,-22%,?,4%,20%,-5%,?
CCN(C[C@H]1N[C@@](CC)(C(=O)OC)[C@H]2C(=O)N(Cc3ccccc3)C(=O)[C@@H]12)S(=O)(=O)c1ccc(C(C)(C)C)cc1,23µM*,-2%,28%,-2%,-32%,13µM*
Cc1cccc(NC(=O)CN2CCc3cc4c(cc3C2C)OCCCO4)c1 (centres undefined),?,-16%,-27%,-5%,-15%,?
COC(=O)[C@@]1(Cc2ccc(F)cc2)[C@H]2c3cc(C(=O)N(C)C)n(CCF)c3C[C@H]2CN1C(=O)c1ccccc1,?,?,/,-30%,/,?
OC(c1cccc(F)c1)c1ncc(-c2ccc(C(F)(F)F)cc2)[nH]1 (centres undefined),16µM*,?,2%,-30%,-32%,?
Cc1ccc(NC(=O)N2CCN(c3cc(-c4noc(C)n4)ccc3C)CC2)c(C)c1,1%,/,?,/,-4%,-5%
COC(=O)[C@@]12C[C@@H](CC(=O)NCCCN3CCCC3=O)C(=O)N(Cc3cccc4ccccc34)C1=CCC(C)(C)C2,?,-15%,/,-19%,/,?
COc1ccccc1C(=O)Nc1ccc(OCC(=O)N2CC(C)CC(C)C2)cc1 (centres undefined),?,3%,-4%,4%,-27%,?
CCCc1c(C(=O)N/N=C/C2CC=CCC2)nnn1-c1nonc1N (centres undefined),-11%,-5%,-4%,-2%,-32%,-8%
Cc1ccc(NC(=O)c2cnn3c2NC(c2ccccc2)=CC3c2ccccc2)cc1 (centres undefined),?,/,?,/,-24%,10µM*
Cc1ccc(-c2ccnc(-n3ncc(C(=O)NC[C@@H]4CCCN5CCCC[C@H]45)c3C3CC3)n2)o1,-14%,/,/,/,/,13%
O=C(c1cccs1)N(Cc1ccco1)Cc1cc2ccccc2[nH]c1=O,?,-2%,-8%,-3%,2%,?
COC(=O)c1ccccc1NC(=O)Cn1c(-c2nonc2N)nc2ccccc21,0.71µM*,0.32µM*,-22%,0.71µM*,-2%,0.79µM*
CS(=O)(=O)c1ccc(C(=O)Nc2cc(S(C)(=O)=O)ccc2Cl)cc1,1%,?,-2%,29%,-1%,2%
Cc1ccc(Cl)cc1NC(=S)N/N=C/c1cccc2ccccc12,4.6µM*,2.6µM*,-4%,3.7µM*,11%,2.9µM*
CC(=O)c1cccc(NC(=O)C2Cc3c(-c4cccc(C(C)=O)c4)ccnc3O2)c1 (centres undefined),15µM*,-15%,-3%,-25%,-6%,16µM*
